TWEAK Fn14 block: inhibitors of TWEAK-Fn14 interaction signaling; inhibition, % at 10 µM; 2% of 360,000 active; TWEAK-stimulated Fn14 reporter cells, luciferase luminescence, 8 h; in the data active = inhibition above about 50%
TROY NFkB inh: TROY signaling inhibition; Q293 LMP1-TROYcd NF-kB luciferase reporter, 4 h; inhibition, % at 10 µM; 0.98% of 360,000 active; AID 1347056;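 active = compounds whose plate-normalised and pattern-corrected inhibition of the luciferase reporter signal at the single screening dose is 50% or more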
Shn3 3UTR inh: Schnurri-3 reporter inhibition in Clone20 osteoblasts; Clone20 osteoblast Shn3 3'UTR firefly luciferase, 24 h; inhibition, % at 12.5 µM; 0.52% of 360,000 active; AID 588674;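 active = mean inhibition of at least 75% with every replicate also reaching 75%; inconclusive = mean inhibition at least 75% but some replicate below; inactive = mean inhibition below 75%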
LMP1 NFkB inh: reduces LMP1-driven NF-kappaB luciferase signal. inhibition, % at 12.5 µM. 0.69% of 350,000 active. AID 504558. LMP1-induced NF-kappaB luciferase reporter cells, luminescence; in the data active = inhibition above about 41%; inconclusive = no clear call, values can overlap the other calls
MITF TRPM1 inh: inhibitors of MITF-driven TRPM1 promoter in melanoma cells. SK-MEL-5 TRPM1 promoter luciferase, 24 h. inhibition, % at 12.5 µM. 0.83% of 330,000 active. AID 488899;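 active = mean inhibition across replicates of 60% or more, whatever share of single replicates reaches that level; inconclusive = some that reach 60%, reason not given; inactive = mean inhibition across replicates below 60%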
HIF-2a block: inhibitors of HIF-2a; 786-0 RCC cells HIF-2a reporter, luciferase luminescence, overnight; inhibition, % at 18.8 µM; 0.72% of 360,000 active;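 active = inhibition of the luminescence signal of 40% or more relative to plate controls, in a single-dose primary screen at 18.75 µM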
Large screens that a line does not name were inactive. Hits are enriched below; roughly 3.4% of the tested compounds scored in any of these assays.

CCN1CCN(C(=O)/C=C/c2ccc(C(C)C)cc2)CC1	none
Cc1cc(NC(=O)c2ccc(Cl)cc2)c(C)cc1O	none
CCN1CC2([N+](=O)[O-])CC=C(OC)C([N+](=O)[O-])(C1)C2 (stereo unspecified)	TWEAK Fn14 block 73
Cn1c(COc2ccc(Cl)cc2)nnc1SCC(=O)NC1CCCC1	none
N#CC(C#N)=C(Nc1ccc(F)cc1)SCc1cccc(F)c1	TROY NFkB inh 53.1
COc1ccc(C(=O)NCCn2cc(SCC(N)=O)c3ccccc32)cc1	TWEAK Fn14 block 50.6, TROY NFkB inh 62.8
CCOC(=O)C1=CCN(S(=O)(=O)c2ccc(F)cc2)C1c1cccc(C)c1 (stereo unspecified)	none (no result: LMP1 NFkB inh, MITF TRPM1 inh)
Cn1cccc1C(=O)NCCc1ccc(Cl)cc1	none
Cc1ccc(/C=C/c2nc3ccccc3c(=O)[nH]2)cc1	TWEAK Fn14 block 74.9, TROY NFkB inh 51.5, LMP1 NFkB inh 45.0
CC(C)c1ccc(NC(=O)Nc2nc(C(N)C(C)C)cs2)cc1 (stereo unspecified)	none (no result: LMP1 NFkB inh, MITF TRPM1 inh)
CCN(CC)c1ccc(NC(=O)CCCCCN2C(=O)c3ccccc3C2=O)cc1	none
C[C@@H]1CN([C@@H](C)CO)C(=O)CCCn2nncc2CO[C@H]1CN(C)S(=O)(=O)c1cn(C)cn1	none (no result: MITF TRPM1 inh)
C=CCN(c1ccccc1Cl)S(=O)(=O)c1cccc(C(=O)NCCc2ccc(OC)cc2)c1	none
CC(SCc1cn2cc(Cl)ccc2n1)C(=O)O (stereo unspecified)	TWEAK Fn14 block 76 (no result: TROY NFkB inh)
CCc1ccc(-c2nc(CSCC(=O)N3CCN(c4ccccn4)CC3)c(C)o2)cc1	TWEAK Fn14 block 81, TROY NFkB inh 62, MITF TRPM1 inh 64, HIF-2a block 58
CCn1c(C)nc2cc(C(=O)NNC(=O)c3ccc(C)cc3)ccc21	TWEAK Fn14 block 72.4, TROY NFkB inh 77.7
O=C1/C(=C/c2ccc([N+](=O)[O-])cc2)C=C(c2ccccc2)N1c1ccccc1	none
CCN1C(=O)CC(c2ccccc2)N(C2CCCC2)c2nc(Nc3ccc(C(=O)NC4CCN(C)CC4)cc3OC)ncc21 (stereo unspecified)	MITF TRPM1 inh 87
C=CCSc1nccc(-c2cc(Cl)sc2Cl)n1	LMP1 NFkB inh 83.6
COc1cccc(CN(C)C(=O)CN2C(=O)NC(c3ccccc3)(c3ccccc3)C2=O)c1	none
COc1ccc(/C=C/c2nc(N)nc(-c3ccccc3O)n2)cc1OC	TWEAK Fn14 block 55.2
COc1ccc(C(=O)Nc2cccc(-c3nnc(-c4ccco4)o3)c2)cc1	TWEAK Fn14 block 56.9
COc1cc(/C=N/Nc2nc(C)nc3c2cnn3-c2ccccc2)ccc1O	TWEAK Fn14 block 64.0
COCCn1c(SCC(=O)c2c(-c3ccccc3)n(C)c3ccccc23)nnc1-c1ccncc1	none
O=[N+]([O-])c1ccc(/C=C/c2ccc3ccccc3n2)cc1	TWEAK Fn14 block 60, TROY NFkB inh 55
CCN(Cc1ccccc1)S(=O)(=O)c1ccc(C(=O)N(CCCN(C)C)c2nc3cc(C)cc(C)c3s2)cc1	MITF TRPM1 inh 90
Cc1cc(C)cc(OCC(=O)Nc2cccc(-c3nnc(-c4ccco4)o3)c2)c1	TWEAK Fn14 block 67.9, TROY NFkB inh 56.6
COc1cccc(CN(C)C(=O)c2ccc(S(=O)(=O)Nc3ccccc3C)cc2)c1OC	none (no result: MITF TRPM1 inh)
O=C(CCc1nc2ccccc2c(=O)[nH]1)Nc1cc(C(F)(F)F)ccc1N1CCCC1	TWEAK Fn14 block 61.5, TROY NFkB inh 50.6
O=C(NCCC1=CCCCC1)NC12CC3CC(CC(C3)C1)C2	TROY NFkB inh 63
CCCCOc1ccc(OCCNC(=O)c2ccco2)cc1	none
COc1cc(SC)ccc1C(=O)Nc1nccs1	TWEAK Fn14 block 63.3
COc1ccc(-c2ccc(CN3C(C)C(=O)N(Cc4cn(Cc5ccco5)nn4)CCS3(=O)=O)cc2)cc1 (stereo unspecified)	none (no result: MITF TRPM1 inh)
Cc1sc(N=Nc2ccc(N(C)C)cc2)[n+]([O-])c1C	TWEAK Fn14 block 60.5, TROY NFkB inh 62.8 (no result: MITF TRPM1 inh)
COc1cc(C(=O)OCC(=O)c2cc(C)n(CC3CCCO3)c2C)cc(OC)c1C (stereo unspecified)	none
COc1ccc(NC(=O)c2cn(-c3ccccc3)nc2-c2ccncc2)cc1	none
O=C(OCCN1C(=O)c2cccc3c(N4CCOCC4)ccc(c23)C1=O)c1ccc(Cl)cc1	TWEAK Fn14 block 66.1
COc1ccc(NC(=O)C[C@H]2C(=O)N(CCc3ccccc3)C[C@@H]2c2ccc(OC)cc2)cc1	LMP1 NFkB inh 44 (no result: MITF TRPM1 inh)
CSc1nc2c(=S)[nH]c(=S)[nH]c2s1	none (no result: LMP1 NFkB inh, MITF TRPM1 inh)
O=C(CCCCCN1C(=O)c2ccccc2C1=O)Nc1ccccc1	none
Cc1cccc(C)c1-n1c(C)cc(/C=N\Nc2ccc([N+](=O)[O-])cn2)c1C	TWEAK Fn14 block 80 (no result: TROY NFkB inh)
Cc1cc(C)c2c(N)c3ccccc3nc2n1	MITF TRPM1 inh 66.2
O=C(COc1ccc(Cl)cc1)Nc1nc(-c2ccc(S(=O)(=O)N3CCOCC3)cc2)cs1	TWEAK Fn14 block 71.4
CCOc1ccc(C(C)NC(=O)c2cc(=O)[nH]c3ccccc23)cc1OCC (stereo unspecified)	none (no result: MITF TRPM1 inh)
COc1ccc(-c2csc(NC(=O)CSCc3c(C)noc3C)n2)cc1OC	none
Cc1ccc(S(=O)(=O)NC(CC(=O)OCc2ccccc2)C(=O)OCc2ccccc2)cc1 (stereo unspecified)	none (no result: MITF TRPM1 inh)
CCOC(=O)C1=CCC2C(=O)N(CC)C(=O)C12 (stereo unspecified)	none (no result: LMP1 NFkB inh, MITF TRPM1 inh)
CC(/C=N/n1c(COc2ccccc2)n[nH]c1=S)=C\c1ccco1	none
COc1ccc(CCN2C(=O)C=CC2=O)cc1OC	HIF-2a block 55
O=C1NC[C@H](CCCCN2C[C@H](Cc3ccccc3)N(CC3CCCCC3)C(=O)C2=O)N(CC2CCCCC2)C1=O	none (no result: Shn3 3UTR inh, LMP1 NFkB inh, MITF TRPM1 inh)
COC(=O)c1c(C)[nH]c(C(=O)OCC(=O)N(CC(C)C)c2c(N)n(Cc3ccccc3)c(=O)[nH]c2=O)c1C	none
CC(=O)Nc1cc(-c2cccc(F)c2)cn2c(-c3ccc(F)cc3)cnc12	none (no result: LMP1 NFkB inh, MITF TRPM1 inh)
O=C(OCc1ccc(COC(=O)c2ccc(O)cc2)cc1)c1ccc(O)cc1	TROY NFkB inh 60.7
CSc1nc(NNC=O)cc(Oc2ccc(NC(C)=O)cc2)n1	none
CC1=NN(c2nc(-c3ccc(C)cc3)cs2)C(=O)C1N=Nc1ccc(C(N)=O)cc1 (stereo unspecified)	MITF TRPM1 inh 101.6
Cc1ccc(C(=O)O)cc1NC(=O)CSc1nnc(-c2ccccc2F)n1C1CCCCC1	none
CCC(=O)Nc1cccc(C(=O)/C=C/c2ccc(F)cc2)c1	TWEAK Fn14 block 72, MITF TRPM1 inh 62
C=CCOC(=O)c1[nH]c2c(c1C)C(=O)CC(c1cc(OC)c(OC)c(OC)c1)C2 (stereo unspecified)	TWEAK Fn14 block 64, Shn3 3UTR inh 88
COCCN1C(=O)CCC1(C)c1nnnn1-c1ccc2ccccc2c1 (stereo unspecified)	none (no result: TWEAK Fn14 block, TROY NFkB inh, Shn3 3UTR inh, LMP1 NFkB inh, MITF TRPM1 inh)
CC(C)(C)c1ccc(NC(=O)N2CCN(c3ccc([N+](=O)[O-])cn3)CC2)cc1	TWEAK Fn14 block 59
CCn1c(C)nc2cc(C(=O)NNC(=S)Nc3ccccc3)ccc21	TWEAK Fn14 block 70.6, TROY NFkB inh 77.7
CC(C)(C)C(=O)Nc1ccc(-c2cc3cc(Cl)ccc3o2)cc1	TWEAK Fn14 block 57.9, TROY NFkB inh 61.5
COc1ccccc1NC(=O)c1c(Nc2ccccc2C)sc(C(=O)Nc2cccc(Cl)c2)c1N	TWEAK Fn14 block 85.7, LMP1 NFkB inh 42.8
Cc1ccc2nc(-c3ccc(NC(=O)CSc4nc(N)cc(=O)[nH]4)cc3)sc2c1	none
